High-throughput results as filed in PubChem.
Most compounds without a hit are left out; they make up all but 12% or so of the library.
Pf growth 48h = inhibits P. falciparum growth in the first generation, 48 h; P. falciparum luciferase growth in erythrocytes, 48 h; Potency, µM (titrated, usually from 28.7 µM), most hits filed as inhibitors; actives 5.9% (n = 310,000); AID 504832
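Luciferase-expressing P. falciparum in infected erythrocytes (2% hematocrit, 0.1% parasitemia final) in RPMI 1640/0.5% Albumax were exposed to compound for 48 hours at 37 C, 5% CO2; growth read as luminescence.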
AmpC inh detg = AmpC beta-lactamase inhibition with detergent present | actives 0.041% (n = 370,000) | Potency, µM (titrated, usually from 114 µM), most hits filed as inhibitors | AmpC hydrolysis of nitrocefin, absorbance 480 nm, 0.01% Triton; note: nearly all actives have a fitted effect of over 25% in size
Target sequence (P00811 whole entry, looked up): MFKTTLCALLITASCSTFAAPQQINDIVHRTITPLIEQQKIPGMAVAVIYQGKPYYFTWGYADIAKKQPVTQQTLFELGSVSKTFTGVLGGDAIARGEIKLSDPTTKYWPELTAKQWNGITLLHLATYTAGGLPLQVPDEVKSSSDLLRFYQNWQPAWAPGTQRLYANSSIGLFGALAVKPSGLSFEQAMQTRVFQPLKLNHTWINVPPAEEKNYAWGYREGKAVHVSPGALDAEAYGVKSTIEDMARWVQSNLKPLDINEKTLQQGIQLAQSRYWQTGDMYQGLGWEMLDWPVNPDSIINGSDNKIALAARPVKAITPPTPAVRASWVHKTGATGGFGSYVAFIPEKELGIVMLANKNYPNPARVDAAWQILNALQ
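20 mM phosphate pH 7.0 + 0.01% (detergent screen) or 0.0001% Triton X-100; 5.3 nM AmpC reagent; cpd preinc 15 min RT; nitrocefin (800 uM stock) to start; A480 q20 s × 4 min; Activity was normalised to no-enzyme and no-compound control wells.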
Pf growth 96h = P. falciparum growth inhibition at 96 hour, primary screen for plastid delayed-death inhibitors; AID 504834; P. falciparum luciferase reporter growth, 96 h; Potency, µM (highest dose often 28.7 µM), most hits filed as inhibitors; actives 6.9% (n = 320,000)
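Infected RBCs, 2% Hct / 0.05% parasitemia final; luciferase-reporter P. falciparum; cpd 96 h, 37 C, 5% CO2; luciferase detection reagent; luminescence.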
SARS PLP yeast = blocks SARS-CoV papain-like protease in a yeast assay; Potency, µM (titrated, usually from 32.9 µM), usual class: activators; actives 0.19% (n = 330,000); S. cerevisiae expressing SARS-CoV PLpro, growth rescue; calls by dose curve; note: nearly all actives have a fitted effect of over 55% in size
Sm TGR inh = S. mansoni TGR enzyme inhibition; Q962Y6; purified TGR, DTNB reduction, TNB absorbance 405 nm; Potency, µM (highest dose often 114 µM), hits mostly inhibitors; actives 3% (n = 360,000); AID 485364; note: nearly all actives have a fitted effect of over 60% in size
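TGR 20 nM + NADPH 100 uM (dispensed conc.), cpd preinc 15 min RT; start with NADPH (500 uM addition) then DTNB (15 mM addition). Kinetic TNB absorbance, 405 nm filter. Four-parameter Hill fit across titration.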
AmpC no deterg = blocks E. coli AmpC beta-lactamase in detergent-free assay; AID 485341; actives 0.52% (n = 330,000); Potency, µM (series often up to 57.1 µM), most hits filed as inhibitors; AmpC nitrocefin hydrolysis, absorbance 480 nm, 0.0001% Triton; note: nearly all actives have a fitted effect of over 20% in size
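AmpC (5.3 nM in the dispensed reagent) in 20 mM phosphate pH 7.0 with 0.01% (detergent screen) or 0.0001% Triton X-100 was preincubated with compounds for 15 min at room temperature. Nitrocefin was then added from an 800 uM solution, and hydrolysis was followed at 480 nm.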
Numbers stand for hits; i = inactive; ? = inconclusive; nt = not tested or not shown; [ ] = another dose, or the depositor's remark. Unless noted, calls come from the whole dose curve; as a rule, active = well fitted curve in the direction sought with a large enough effect; inconclusive = small, poorly fitted or top-dose-only effect, or another doubt; inactive = no such curve, though single readings can be large; an effect the other way counts as inactive or inconclusive.

SMILES	Pf growth 48h	AmpC inh detg	Pf growth 96h	SARS PLP yeast	Sm TGR inh	AmpC no deterg
CC1(C)O[C@@H]2C[C@H]3[C@@H]4CCC5=CC(=O)C=C[C@]5(C)[C@H]4C(O)C[C@]3(C)[C@]2(C(=O)CO)O1 (some centres not stated)	?	nt	i	nt	nt	nt
CCOC(=O)c1c(-c2ccccc2)csc1NC(=S)N(CC)CC	12µM	i	5.2µM	i	i	i
O=C(/C=C/c1ccc(S(=O)(=O)N2CCOCC2)cc1)Nc1ccc(F)c(F)c1F	nt	nt	nt	i	nt	i
COc1ccc(C(=O)CSc2nnc(-c3ccco3)c(-c3ccco3)n2)cc1	i	i	1.47µM	i	nt	i
O=C(CS(=O)(=O)Cc1ccccc1)Nc1ccc(S(=O)(=O)N2CCOCC2)cc1	i	i	i	i	i	i
Cc1ccc(O)c(NC(=O)c2noc(C(C)C)c2[N+](=O)[O-])c1	i	i	?	i	35µM	i
CCCCOc1ccc(Cn2c(=O)sc3ccccc32)cc1OC	nt	i	nt	nt	i	nt
CS(=O)Cc1cc(Sc2ccccc2)nc(-c2ccncc2)n1 (configuration not stated)	i	i	?	i	i	i
O=S(=O)(Nc1ccncc1)c1cc(Cl)c(Cl)cc1Cl	i	i	7.4µM	i	i	i
COc1cc(C(=O)Nc2cc(C)c(OCC(=O)N3CCOCC3)c(C)c2)cc(OC)c1OC	?	i	13.1µM	i	i	i
CSC[C@@H]1NC(=S)N(c2ccc(C)cc2)C1=O	i	i	i	i	i	i
COc1ccc(C)cc1-n1cnnn1	i	i	i	i	i	i
Cc1cc(N2CCCC2)nc(-c2ccccc2O)n1	i	i	i	i	i	i
Cc1ccc(CNC(=O)CCCN2C(=O)CCn3nc(-c4cn(C)c5ccccc45)cc32)cc1	nt	i	nt	nt	i	nt
O=C(CN1CCN(C(=O)c2ccco2)CC1)N1CCc2[nH]c3ccccc3c2C1	i	i	i	i	20µM	i
O=S(=O)(Nc1ccc(C(F)(F)F)cc1)c1cnc[nH]1	i	i	i	?	i	i
CCOc1ccc(CNC(=O)c2cnc3c(C)cccn3c2=O)cc1	nt	i	nt	nt	i	nt
CC1=CC(C)(C)n2c(O)c(N=NC(N)=S)c3cccc1c32	i	?	i	i	i	i
Cc1ccc2oc3c(c(=O)c2c1)C(c1cccc(Cl)c1)N(CCCN1CCOCC1)C3=O (configuration not stated)	2.6µM	?	?	i	?	i
CCn1c(-c2ccc(-c3ccccc3)cc2)c[nH]c1=S	nt	i	4.7µM	i	i	i
CCOC(=O)C1CCCN(S(=O)(=O)c2ccc3[nH]c(=O)ccc3c2)C1 (configuration not stated)	nt	i	nt	nt	i	nt
O=C(C[n+]1cc(-c2ccccc2)n2c1CCCCC2)c1ccc(Cl)cc1	1.47µM	i	0.657µM	i	i	i
CCOC(=O)c1ccccc1NC(=S)N1CCCCC1	i	?	9.3µM	?	i	i
Cc1ccc(Cl)cc1-n1ncc2c(NCCC3=CCCCC3)ncnc21	nt	i	nt	nt	i	nt
COc1ccccc1N1CCN(CC(=O)Nc2ccc(S(=O)(=O)N3CCCCCC3)cc2)CC1	?	i	?	i	i	i
SMILES	Pf growth 48h	AmpC inh detg	Pf growth 96h	SARS PLP yeast	Sm TGR inh	AmpC no deterg
CC(C)Nc1cc(C(F)(F)F)nc(-c2ccccn2)n1	5.22µM	i	4.15µM	i	i	i
CSc1ccn(CCC(=O)O)c(=O)n1	i	i	nt	10µM	i	i
CCCCCn1c2nc3ccccc3nc2c2c(=O)n(CC(C)C)cnc21	nt	?	2.9µM	i	i	i
CC(C)NC(=O)C1(c2ccccc2)CC1(Cl)Cl (configuration not stated)	i	?	i	i	i	i
Cc1ccc(C2=NN(C(=S)Nc3ccccc3)C(c3ccco3)C2)cc1 (configuration not stated)	i	i	9.3µM	i	i	i
COc1ccc(OC)c(C2C(C(=O)c3ccccc3)=C(C)Nc3nc4ccccc4n32)c1 (configuration not stated)	?	?	?	i	i	i
Cc1ccc(-n2nnnc2SCC(=O)c2cc(C)n(CC3CCCO3)c2C)cc1 (configuration not stated)	?	i	1.47µM	i	i	i
O=C(O)c1ccccc1C(=O)Nc1nc(-c2ccc3ccccc3c2)cs1	i	i	i	i	i	i
Cc1cc(C)c2cc(C(c3nnnn3CC3CCCO3)N3CCN4CCCC4C3)c(=O)[nH]c2c1 (configuration not stated)	15µM	?	i[5.75 µM]	i	22µM	i
CCN(C(=O)c1cn(CC(C)C)c(=O)c2cc(OC)c(OC)cc12)c1cc(OC)ccc1OC	nt	i	nt	nt	i	nt
Cc1cc(C(=O)C(=O)O)c(C)n1-c1ccc(Cl)cc1	i	i	i	i	i	i
COC(=O)c1c(C)oc(C)c1S(=O)(=O)N(C)C1CCCCC1	i	i	i	i	45µM	i
Cc1cc(N2CCN(c3ccccc3Cl)CC2)n2cc(-c3ccccc3)nc2n1	?	?	?	i	i	i
COc1ccc(CCNC(=O)c2c(C)oc3ncn(CC(C)C)c(=O)c23)c(OC)c1	nt	i	nt	nt	i	nt
COCCCn1c(SC(C)C(=O)Nc2c(C)n(C)n(-c3ccccc3)c2=O)n[nH]c1=O (configuration not stated)	?	?	i	i	i	i
COc1ccccc1CNC(=O)C1CCN(S(=O)(=O)c2ccc3nc4c(c(C(=O)O)c3c2)CCCC4)CC1	i	i	i	?	i	i
O=C(/C=C/c1ccccc1)OCCCN=C1NS(=O)(=O)c2ccccc21	i	i	5.22µM	i	nt	i
CC(NC(=O)COC(=O)/C=C/c1ccco1)c1ccccc1 (configuration not stated)	i	i	i	i	28µM	i
COC(=O)c1ccc(C2C=C(c3ccc(Cl)cc3)Nc3nc4ccccc4n32)cc1 (configuration not stated)	nt	i	nt	nt	?	nt
Cc1ccc(S(=O)(=O)N(Cc2ccccc2F)C(=O)N2CCN(C)CC2)cc1	?	?	i	i	i	i
